Test results reported in PubChem BioAssay (NCI).
About 83,000 compounds went through this panel and 20% of them were active in at least one assay; those are over-represented in the sample as a whole.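 48-hour exposure, single concentration, 96-well plates; percent growth endpoint where 0 means no net growth. Active: below 10.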 Activity calls are given as the source filed them.

Tested on: BT-549 breast
Test: NCI-60 one-dose screen, 48 h (100 = growth as untreated, 0 = no growth, -100 = all killed)
Conditions: 10 µM unless noted

| Structure (SMILES) | growth |
| --- | --- |
| COc1ccc2[nH]c3nc4cnccc4cc3c2c1 | 104% (inactive) |
| O=C(Nc1ccccc1)NS(=O)(=O)c1c[nH]c(=S)[nH]c1=O | 92.1% (inactive) |
| NCCCn1c2c(c3cc(-c4ccn[nH]4)ccc3c1=O)C(=O)c1ccccc1-2 | 77.3% (inactive) |
| COc1cc(-c2csc(NC(=O)Nc3ccc(C(F)(F)F)cc3)n2)cc(OC)c1OC | -8.1% (active) |
| COc1ccc2c(c1)C1(C(=O)N2)C(C#N)=C(c2ccccc2)Nc2c1c(-c1ccccc1)nn2-c1ccccc1 (centres undefined) | 84.5% (inactive) |
| Cc1ccc(C(=O)/C(=C/c2ccc([N+](=O)[O-])cc2)S(=O)Cc2ccccc2)cc1 (centres undefined) | 45.8% (inactive) |
| OCCNc1nc(NCCO)nc(Nc2ccc(C3=NN(c4cc(Cl)cc(Cl)c4)C(c4ccc(C(F)(F)F)cc4)C3)cc2)n1 (centres undefined) | 60.8% (inactive) |
| Cc1cnc(-c2ccc(-c3ccc(NC(=O)Nc4c(F)cc(F)cc4F)cc3F)c3c2C(=O)NC3)[nH]1 | 55.8% (inactive) |
| O=C(Nc1cccc(-c2cccc(F)c2)c1)C1CCN(Cc2cccc3cccnc23)CC1 | 76.3% (inactive) |
| CC(=O)ON1CCCC(P(=O)(OCOC(=O)C(C)(C)C)OCOC(=O)C(C)(C)C)C1=O (centres undefined) | -1.15% (active) |
| Cc1cnc(SCc2ccc(Cl)cc2Cl)nc1Nc1ccc(Cl)c(Cl)c1 | 101% (inactive) |
| O=C(O)c1cn(C2CC2)c2cc(N3CCN(Cc4nnc(Nc5ccccc5)o4)CC3)c(F)cc2c1=O | 98.8% (inactive) |
| C#Cc1cccc(Nc2ncnc3ccc(NC(=O)c4ccccc4)cc23)c1 | 74.6% (inactive) |
| CCOC(=O)c1c(C)nc2c(c1N)/C(=C/c1ccc[nH]1)C(=O)N2Cc1ccc(C(F)(F)F)cc1 | 58.4% (inactive) |
| O=CN1N=C(c2ccc(F)cc2)CC1c1cccc(Nc2ccnc3cc(C(F)(F)F)ccc23)c1 (centres undefined) | 44.3% (inactive) |
| Cc1cccc(C)c1NC(=O)CN(CC(C)C)CC(O)COc1ccccc1 (centres undefined) | 82.4% (inactive) |
| COc1ccccc1N1CCN(CCCOc2ccc(C(=O)/C=C3/C(=O)Nc4ccccc43)cc2)CC1 | 68.1% (inactive) |
| COc1cc(/C=C/C(=O)/C=C/c2cc3ccc(Cl)cc3n(Cc3ccccc3)c2=O)ccc1O | -19.2% (active) |
| Cc1cc(C)n(-c2nc(-c3cccs3)c(C#N)c(=O)[nH]2)n1 | 83% (inactive) |

| Structure (SMILES) | growth |
| --- | --- |
| CN(C)C1=NCCN1 | 97.5% (inactive) |
| N#CCNc1ccc(C(=O)O)cc1 | 106% (inactive) |
| COc1ccc2c(c1)/C(=C1\S/C(=N/c3nnc(C)s3)NC1=O)C(=O)N2Cc1ccc(Cl)cc1 | 54.6% (inactive) |
| O=C(O)CCNC1CCCCC1 | 99.6% (inactive) |
| N#CC1(C#N)C2=C(CCCC2)NC(c2c(F)cccc2Cl)C1(C#N)C#N (centres undefined) | 60.4% (inactive) |
| CCOC(=O)/C(=C/c1c(-c2ccccc2)[nH]c2ccccc12)C(=O)c1ccc(Cl)cc1 | 64.7% (inactive) |
| S=C(Nc1ccccc1)c1ccccn1 | 90.5% (inactive) |
| CC(=O)c1ccc(NC(=O)CSc2nnc(-c3cc(-c4ccc(Cl)cc4)nc4ccccc34)o2)cc1 | 79.7% (inactive) |
| COC(=O)c1ccc(NC(=O)CSc2nc(-c3ccc(F)cc3)nc3ccccc23)cc1 | 81.5% (inactive) |
| O=C1Nc2ccc(Cl)cc2/C1=N/c1nc(-c2ccc(Cl)cc2)cs1 | 17.4% (inactive) |
| COc1cc([C@H](C)c2ccc3ccccc3c2)cc(OC)c1OC | 39.1% (inactive) |
| Cc1cc2ccccc2c[n+]1CC(=O)c1ccc(-c2ccccc2)cc1 | 53.3% (inactive) |
| C=C(C)[C@@H]1CC[C@]2(C(=O)O)CC[C@]3(C)[C@H](CC[C@@H]4[C@@]5(C)C[C@@H](CC#Cc6ccccc6C)C(=O)C(C)(C)[C@@H]5CC[C@]43C)[C@@H]12 | 43.4% (inactive) |
| Nc1c(C(=O)Nc2cccc3ccccc23)sc2nc3c(cc12)COCC3 | 51.3% (inactive) |
| COC(=O)[C@]1(C)CCC[C@]2(C)[C@H]3C[C@H]4C(C(C)C)=C[C@]3(CC[C@H]21)[C@@H]1C(=O)N(CCC#N)C(=O)[C@@H]14 | 59.5% (inactive) |
| COCCOCCOCc1n(Cc2ccc3ccccc3c2)c2ccccc2[n+]1Cc1ccc2ccccc2c1 | 1.44% (active) |
| CC(=O)[C@@H]1CC[C@]2(C(=O)O)CC[C@]3(C)[C@H](CC[C@@H]4[C@@]5(C)Cc6c([nH]c7ccccc67)C(C)(C)[C@@H]5CC[C@]43C)[C@@H]12 | 71.9% (inactive) |
| N#Cc1c(-c2ccc(F)cc2)c(C#N)c2c(C#N)c(N)nn2c1N | 95.9% (inactive) |

Tested on: MDA-MB-435 melanoma
Test: as above
Conditions: 10 µM unless noted

| Structure (SMILES) | growth |
| --- | --- |
| COc1ccc2[nH]c3nc4cnccc4cc3c2c1 | 109% (inactive) |
| O=C(Nc1ccccc1)NS(=O)(=O)c1c[nH]c(=S)[nH]c1=O | 108% (inactive) |
| NCCCn1c2c(c3cc(-c4ccn[nH]4)ccc3c1=O)C(=O)c1ccccc1-2 | 63% (inactive) |
| COc1cc(-c2csc(NC(=O)Nc3ccc(C(F)(F)F)cc3)n2)cc(OC)c1OC | -26.9% (active) |
| COc1ccc2c(c1)C1(C(=O)N2)C(C#N)=C(c2ccccc2)Nc2c1c(-c1ccccc1)nn2-c1ccccc1 (centres undefined) | 55.3% (inactive) |
| Cc1ccc(C(=O)/C(=C/c2ccc([N+](=O)[O-])cc2)S(=O)Cc2ccccc2)cc1 (centres undefined) | 19.7% (inactive) |
| OCCNc1nc(NCCO)nc(Nc2ccc(C3=NN(c4cc(Cl)cc(Cl)c4)C(c4ccc(C(F)(F)F)cc4)C3)cc2)n1 (centres undefined) | 42.1% (inactive) |
| Cc1cnc(-c2ccc(-c3ccc(NC(=O)Nc4c(F)cc(F)cc4F)cc3F)c3c2C(=O)NC3)[nH]1 | 14.2% (inactive) |
| O=C(Nc1cccc(-c2cccc(F)c2)c1)C1CCN(Cc2cccc3cccnc23)CC1 | 35% (inactive) |
| CC(=O)ON1CCCC(P(=O)(OCOC(=O)C(C)(C)C)OCOC(=O)C(C)(C)C)C1=O (centres undefined) | 27% (inactive) |
| Cc1cnc(SCc2ccc(Cl)cc2Cl)nc1Nc1ccc(Cl)c(Cl)c1 | 104% (inactive) |
| O=C(O)c1cn(C2CC2)c2cc(N3CCN(Cc4nnc(Nc5ccccc5)o4)CC3)c(F)cc2c1=O | 97.6% (inactive) |
| C#Cc1cccc(Nc2ncnc3ccc(NC(=O)c4ccccc4)cc23)c1 | 84% (inactive) |
| CCOC(=O)c1c(C)nc2c(c1N)/C(=C/c1ccc[nH]1)C(=O)N2Cc1ccc(C(F)(F)F)cc1 | 90.9% (inactive) |
| O=CN1N=C(c2ccc(F)cc2)CC1c1cccc(Nc2ccnc3cc(C(F)(F)F)ccc23)c1 (centres undefined) | 58.2% (inactive) |
| Cc1cccc(C)c1NC(=O)CN(CC(C)C)CC(O)COc1ccccc1 (centres undefined) | 102% (inactive) |
| COc1ccccc1N1CCN(CCCOc2ccc(C(=O)/C=C3/C(=O)Nc4ccccc43)cc2)CC1 | 73% (inactive) |
| COc1cc(/C=C/C(=O)/C=C/c2cc3ccc(Cl)cc3n(Cc3ccccc3)c2=O)ccc1O | -19.1% (active) |
| Cc1cc(C)n(-c2nc(-c3cccs3)c(C#N)c(=O)[nH]2)n1 | 95.2% (inactive) |

| Structure (SMILES) | growth |
| --- | --- |
| CN(C)C1=NCCN1 | 110% (inactive) |
| N#CCNc1ccc(C(=O)O)cc1 | 101% (inactive) |
| COc1ccc2c(c1)/C(=C1\S/C(=N/c3nnc(C)s3)NC1=O)C(=O)N2Cc1ccc(Cl)cc1 | 52.8% (inactive) |
| O=C(O)CCNC1CCCCC1 | 117% (inactive) |
| N#CC1(C#N)C2=C(CCCC2)NC(c2c(F)cccc2Cl)C1(C#N)C#N (centres undefined) | 18% (inactive) |
| CCOC(=O)/C(=C/c1c(-c2ccccc2)[nH]c2ccccc12)C(=O)c1ccc(Cl)cc1 | 9.31% (active) |
| S=C(Nc1ccccc1)c1ccccn1 | 103% (inactive) |
| CC(=O)c1ccc(NC(=O)CSc2nnc(-c3cc(-c4ccc(Cl)cc4)nc4ccccc34)o2)cc1 | 85.5% (inactive) |
| COC(=O)c1ccc(NC(=O)CSc2nc(-c3ccc(F)cc3)nc3ccccc23)cc1 | 68.1% (inactive) |
| O=C1Nc2ccc(Cl)cc2/C1=N/c1nc(-c2ccc(Cl)cc2)cs1 | -82.3% (active) |
| COc1cc([C@H](C)c2ccc3ccccc3c2)cc(OC)c1OC | 0.308% (active) |
| Cc1cc2ccccc2c[n+]1CC(=O)c1ccc(-c2ccccc2)cc1 | 66.3% (inactive) |
| C=C(C)[C@@H]1CC[C@]2(C(=O)O)CC[C@]3(C)[C@H](CC[C@@H]4[C@@]5(C)C[C@@H](CC#Cc6ccccc6C)C(=O)C(C)(C)[C@@H]5CC[C@]43C)[C@@H]12 | 55.5% (inactive) |
| Nc1c(C(=O)Nc2cccc3ccccc23)sc2nc3c(cc12)COCC3 | -1.93% (active) |
| COC(=O)[C@]1(C)CCC[C@]2(C)[C@H]3C[C@H]4C(C(C)C)=C[C@]3(CC[C@H]21)[C@@H]1C(=O)N(CCC#N)C(=O)[C@@H]14 | 86.5% (inactive) |
| COCCOCCOCc1n(Cc2ccc3ccccc3c2)c2ccccc2[n+]1Cc1ccc2ccccc2c1 | 7.86% (active) |
| CC(=O)[C@@H]1CC[C@]2(C(=O)O)CC[C@]3(C)[C@H](CC[C@@H]4[C@@]5(C)Cc6c([nH]c7ccccc67)C(C)(C)[C@@H]5CC[C@]43C)[C@@H]12 | 81.2% (inactive) |
| N#Cc1c(-c2ccc(F)cc2)c(C#N)c2c(C#N)c(N)nn2c1N | 101% (inactive) |
